From PubChem BioAssay (NCI) come the findings set out here.

What all share (experiment): NCI-60 one-dose screen, 48 h (100 = growth as untreated, 0 = no growth, -100 = all killed)
Conditions in all cases: 10 µM

For assay [1], the system named is NCI-H23 lung.
Assay [2] relates to NCI-H226 lung.
The test system of assay [3] is NCI-H460 lung.
Assay [4] concerns HOP-92 NSCLC.
Assay [5] relates to NCI-H522 lung.
Assay [6] deals with A549/ATCC NSCLC.
In assay [7] the test system is 786-0 renal.
The test system of assay [8] is COLO 205 colon.

This is part of a sample that, as a whole, favours compounds with a hit. Of some 83,000 tested, about 20% had one in any assay.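 Note: values are percent growth. 100 is the growth of untreated cells, values between 100 and 0 indicate rising inhibition; between -100 and 0 indicates cell death.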 Values without a mark were called inactive. Active and inactive are the calls of the source. Rule for the calls: active = growth percent below 10; inactive = the rest.

In the case of `COc1ccc(C(=O)c2ccccc2CN2C(=O)c3ccccc3C2=O)cc1`, the growth in assay [1] was 91.7%; in assay [2], 102%; in assay [3], 105%; in assay [4] it was 86.7%; in assay [5] it was 95.3%; in assay [6], 98.9%. For the same compound, the figures for the growth in assay [7] and in assay [8] were 101% and 118%, respectively.
For `COc1cc2cc(Oc3ccc(NC(=O)Nc4cccc(C(F)(F)F)c4)cc3)c(C)nc2cc1OC`, the growth in assay [1] is 6.78% (active); in assay [2], -23.5% (active); in assay [3], 2.68% (active); in assay [4] it was -29.5% (active); in assay [5], -17.4% (active); in assay [6] it was 3.09% (active). Further, the growth in assay [7] is 15.1%; in assay [8], -20.2% (active).
In the case of `Cc1cc(Cl)ccc1Nc1nc(C(F)(F)F)ccc1C(=O)N/N=C/c1cccc(O)c1`, the growth was 43.8% in assay [1]; 38.8% in assay [2]; 30.9% in assay [3]; 48.1% in assay [4]; 40.2% in assay [5]; -30.6% (active) in assay [7]. Besides, the growth in assay [8] is 28.2%.
Turning to `Cc1ccc(C(SCC(N)C(=O)O)(c2ccc(C)cc2)c2ccc(C)cc2)cc1` (configuration not stated), the growth in assay [1] was 18.3%; in assay [2] it was 64.1%; in assay [3], 3.09% (active); in assay [4] it was -15.3% (active); in assay [5], -66.2% (active); in assay [6] it was 14.6%. For the same compound, the growth in assay [8] was 0.644% (active).
As to `CCOC(=O)C1=CSC2=NC3=C(CCC/C3=C\c3cc(OC)c(OC)c(OC)c3)C(c3cc(OC)c(OC)c(OC)c3)N12` (configuration not stated), the growth in assay [1] is 52.3%; in assay [2], 67.5%; in assay [3], 23.3%; in assay [4] it was 84.8%; in assay [5] it was 95.4%; in assay [6], 65.1%. In addition, the values for the growth in assay [7] and in assay [8] were 91.3% and 52.7%, respectively.
`Nc1cc(-c2ccncc2)c[nH]c1=O`: the growth was 102% in assay [1]; 103% in assay [2]; 110% in assay [3]; 90.9% in assay [4]; 106% in assay [6]; 103% in assay [7]. Further, in assay [8], the growth was 113%.
Consider `COc1ccc(Cl)cc1Nc1nc(C(F)(F)F)ccc1C(=O)N/N=C/c1ccc(Cl)cc1`, for which the growth in assay [1] is 64.1%; in assay [2], 52.1%; in assay [3], 26.9%; in assay [4], 25.7%; in assay [5], 31.6%; in assay [7], 13.6%. For the same compound, the growth in assay [8] was 18%.
`COc1ccc2c(c1)OC(N)=C(C#N)C2c1cc(OC)c(OC)c(OC)c1` (configuration not stated): the growth in assay [1] was 16.3%; in assay [2] it was 54.2%; in assay [3], 1.65% (active); in assay [4], -0.922% (active); in assay [5], -27.9% (active); in assay [6], 16.2%. Also, the growth was 15.2% in assay [7] and -48.6% (active) in assay [8].
For the compound `C=CCN(CC=C)C(=O)[C@H](CC)[C@@H]1CC[C@@H](C)[C@@H]([C@H](C)[C@@H](O)[C@@H](C)C(=O)[C@H](CC)C2O[C@]3(C=CC(=O)[C@]4(CC[C@@](C)([C@H]5CC[C@](O)(CC)[C@H](C)O5)O4)O3)[C@H](C)C[C@@H]2C)O1` (some centres not stated), the growth in assay [1] is 18.6%; in assay [2] it was 13.8%; in assay [3], 15.2%; in assay [4], -8.35% (active); in assay [5], 11.6%; in assay [6], 24.1%. For the same compound, the figures for the growth in assay [7] and in assay [8] were 44.3% and 1.18% (active), respectively.
Take `COc1ccc(-c2nn(-c3cccc(Cl)c3)cc2-c2nc(N)[nH]c(=O)c2C#N)cc1`: the growth in assay [1] is 42.7%; in assay [2] it was 67.3%; in assay [3], 92.2%; in assay [4], 71.2%; in assay [5] it was 49.6%; in assay [6] it was 85.1%. For the same compound, the growth in assay [7] is 57.2%; in assay [8] it was 107%.
As to `COc1ccccc1-n1c(-c2sc(NC(C)=O)nc2C)n[nH]c1=S`, the growth in assay [1] was 101%; in assay [2], 106%; in assay [3], 110%; in assay [4], 105%; in assay [5] it was 102%; in assay [6], 104%. Besides, the growth is 106% in assay [7] and 116% in assay [8].
For the compound `Cc1cc(CCNC=O)c(C)c2c1sc1ccccc12`, the growth in assay [1] is 86.6%; in assay [2], 77.2%; in assay [3], 104%; in assay [4] it was 91.2%; in assay [5] it was 101%; in assay [6] it was 82.9%. Further, the growth was 106% in assay [7] and 124% in assay [8].
As to `Cc1cc(NC(=O)c2ccc(C)c(Nc3nccc(-c4cccnc4)n3)c2)cc(-n2cnc(C)c2)c1`, the growth was 67.6% in assay [1]; -17.6% (active) in assay [2]; 2.48% (active) in assay [3]; 25.3% in assay [4]; 59.3% in assay [5]; 47.1% in assay [6]. The figures for the growth in assay [7] and in assay [8] were -30% (active) and 4.18% (active), respectively.
For `CO[C@H]1CC(O[C@@H]2/C(C)=C/C[C@@H]3C[C@@H](C[C@]4(C=C[C@H](C)[C@@H](C5CCCCC5)O4)O3)OC(=O)[C@@H]3C=C(C)[C@@H](O)[C@H]4OC/C(=C\C=C\[C@@H]2C)[C@]43O)O[C@@H](C)C1O[C@H]1C[C@H](OC)[C@@H](O)[C@H](C)O1` (some centres not stated), the growth was -63.7% (active) in assay [1]; -85.8% (active) in assay [2]; -86.7% (active) in assay [3]; -82.9% (active) in assay [4]; -79.7% (active) in assay [6]; -80.3% (active) in assay [7]. Besides, in assay [8], the growth was -64.7% (active).
Consider `COc1ccc(CCN2CCC(Nc3nc4ccccc4n3Cc3ccc(F)cc3)CC2)cc1`, for which the growth is 47.1% in assay [1]; 60% in assay [2]; 1.57% (active) in assay [3]; -20.1% (active) in assay [4]; 28.7% in assay [6]; -96.5% (active) in assay [7]. The growth in assay [8] was -65.7% (active).
For `CCOC(=O)c1cc(C(=O)c2ccc(F)cc2F)n2ccccc12`, the growth in assay [1] was 101%; in assay [2], 88.2%; in assay [3] it was 97.5%; in assay [4], 47.1%; in assay [5], 70.1%; in assay [6], 86%. Besides, the figures for the growth in assay [7] and in assay [8] were 90.6% and 110%, respectively.
